In PubChem BioAssay AID1794842 (National Center for Advancing Translational Sciences (NCATS), 2023):
The campaign covered roughly 2,800 compounds. Fewer than 10 were called active. Calls follow the shape of the dose curve; as a rule, active = well fitted curve in the direction sought with a large enough effect; inconclusive = small, poorly fitted or top-dose-only effect, or another doubt; inactive = no such curve, though single readings can be large or run the other way. Only a sample is shown.

Each molecule was assayed against Metallo-beta-lactamase type 2 (Klebsiella pneumoniae) (UniProt C7C422) (assay: qHTS to identify inhibitors of the New Delhi Metallo-beta-lactamase (NDM): Meropenem screen against the machine-based learning selections.). Settings: Purified NDM-1, meropenem hydrolysis, absorbance 300 nm; series mostly up to 38.4 µM; activity change, negative = inhibition: at the top concentration.
Chain of Metallo-beta-lactamase type 2 (Klebsiella pneumoniae) (C7C422 whole entry, looked up): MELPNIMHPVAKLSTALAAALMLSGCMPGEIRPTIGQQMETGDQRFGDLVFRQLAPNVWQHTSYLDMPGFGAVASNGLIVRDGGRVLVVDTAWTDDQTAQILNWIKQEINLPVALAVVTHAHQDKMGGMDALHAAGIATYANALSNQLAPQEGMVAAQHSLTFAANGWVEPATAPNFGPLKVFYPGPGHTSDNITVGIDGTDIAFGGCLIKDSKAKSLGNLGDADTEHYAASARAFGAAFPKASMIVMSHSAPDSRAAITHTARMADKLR
Excerpt: Assay Submitter (PI): James Inglese Ph.D., Patricia Dranchak Ph.D., Mahesh Aitha Ph.D. Assay Development and Screening Technology Laboratory (ADST) National Center for Advancing Translational Sciences (NCATS), Rockville, MD National Institute of Health (NIH), Bethesda, Maryland The metallo-beta-lactamases (MBL) are a main antibiotic resistance mechanism evolved by bacteria. There is an urgent clinical need for MBL inhibitors to mitigate this growing threat. To support a machine-based learning study, qHTS has been used to experimentally test inhibitors identified by prediction tools.
PROTOCOL TABLE (as described by Inglese et al., 2007) SEQUENCE No. (e.g., 1, 2, 3, etc.); […] (e.g., enzyme, Incubation, Reagent, etc.); VALUE; DESCRIPTION Primary Screen 1; NDM-1; 4 uL of 3 nM enzyme [2 nM final] in 50 mM HEPES (pH 7.0), 1 uM […], 0.01% Tween20; Use BioRaptr to dispense into two sets of Aurora black, clear bottom high base 1536-well plates 2; Compounds; 23 nL; Use Pin Tool (Wako) to transfer DMSO control and library compounds in DMSO 3; Incubate; >30 min 4a; Reagent; 2 uL of 50 uM nitrocefin [16.7 uM final] to one set of assay plates 4b; Reagent; 2 uL of 150 uM meropenem [50 uM final] to second set of assay plates 5a; Incubate; 15 min 5b; Incubate; 30 min 6a; Detector; Absorbance at 485 nm (bandwidth = 5 nm, 25 flashes/well) on Tecan Infinity 6b; Detector; Absorbance at 300 nm (bandwidth = 5 nm, 25 flashes/well) on Tecan Infinity NOTES (numbers refer to sequence above) 1; Column 1 of each plate received assay buffer without enzyme and columns 2-48 received enzyme for a final assay concentration of 2 nM. 2; Control plate contained DMSO in columns 1, 2, 3, and 4. 3; Compound interaction with enzyme. 4; Nitrocefin and meropenem substrates were prepared in the same assay buffer as step 1 for a final assay concentration of 16.7 uM and 50 uM, respectively, and added to all wells across respective sets of assay plates. 5; Default reader settings were applied for absorbance read at 485 nm (nitrocefin) or 300 nm (meropenem), bandwidth = 5 nm, 25 flashes/well. References: Inglese J, Shamu CE, Guy RK. 2007. Reporting data from high-throughput screening of small-molecule libraries. Nat Chem Biol. doi:10.1038/nchembio0807-438 Yasgar A, Shinn P, Jadhav A, Auld D, Michael S, Zheng W, Austin CP, Inglese J, Simeonov A. 2008. Compound Management for Quantitative High-Throughput Screening. J Lab Autom 13:79 - 89. doi:10.1016/j.jala.2007.12.004
Also: % of control where 0% means no effect.

Activity change, negative = inhibition, inactive:
C[C@@H](NS(=O)(=O)c1ccccc1)c1onc(-c2cccnc2)c1C(=O)O 2.4% [at 57.5 µM], C#CCN(C)CC[C@@H]1CC[C@H](O)[C@@H](C(=O)N(C)Cc2ccccc2)O1 -1.25% [at 57.5 µM], COCc1cc(C[C@@H]2CC[C@H](O)[C@@H](CNC(=O)C(C)(C)C)O2)no1 -0.975% [at 57.5 µM], O=C(NC[C@H]1Cn2c(-c3ccccc3)cnc2CO1)C1CCOCC1 4.09% [at 57.5 µM], O=C(NCc1ccccc1)O[C@H]1COCCN(c2nc3ccccc3o2)C1 0.432% [at 57.5 µM], O=C(Cc1ccccc1)Nc1ccc([C@@H](O)[C@H]2COCC(=O)N2CC2CC2)cc1 -0.857% [at 57.5 µM], CC[C@@]1(C(=O)O)C[C@H](C(=O)NC(CO)CO)[C@H](c2ccc(OC)cc2)N1C 24%, O=C(CN1CC2CC(C1)[C@H]1CCCC(=O)N1C2)NCc1cc(F)ccc1F (some centres not stated) 1.21%, NCCn1cc(C(=O)NCC(O)c2ccccc2C(F)(F)F)nn1 (configuration not stated) -3.94%, C[C@@H](NC(=O)c1cccs1)c1onc(-c2ccc(F)cc2)c1C(=O)O 3.33% [at 57.5 µM], O=[N+]([O-])c1cccc(-c2noc([C@@H]3C[C@@H](O)CN3Cc3ccccc3)n2)c1 2.26% [at 57.5 µM], CC(C)c1noc(-c2cccn3c(CNC(=O)c4cccc5[nH]ccc45)nnc23)n1 5.92%, CN(C)c1nccnc1OC1CCN(C(=O)CCCc2ccccc2)C1 (configuration not stated) -0.852%, Cc1cc(C(=O)NCCc2csc(-c3cccnc3)n2)cc(S(N)(=O)=O)c1C 2.03%, CC1(C)[C@H](Cc2cc(CCO)on2)C[C@@H]1N(S(C)(=O)=O)S(C)(=O)=O 13.4% [at 57.5 µM], CC(C)CCN1CCNC(=O)C1CC(=O)N(Cc1nccs1)C1CC1 (configuration not stated) 5.54%, Cn1c(CN2CCOCC2)nnc1C1CCN(c2ncccc2C#N)CC1 0.311%, CCCCNC(=O)c1cccc(CN2C(=O)CC(c3ccccc3C)C(C(=O)OCC)=C2C)c1 (configuration not stated) 5.31%, Cn1cnc2cc(-c3ccc(CO)cc3)cc(C(=O)NCc3cccnc3)c21 15% [at 57.5 µM], Cc1cc(F)ccc1OC1CN(Cc2ccc(F)cc2)C1 -0.758% [at 57.5 µM], COc1ccc(-c2noc([C@@H]3Cc4nc[nH]c4CN3Cc3ccc(NC(C)=O)cc3)n2)cc1 10.7%, CC1(C)C[C@H](NC(=O)c2ccccc2)[C@@]2(CCC(=O)NCCN3CCOCC3)CC[C@](C)(O)C[C@@H]12 0.402%, CC(C)(C)c1ccc(C(=O)Nc2nc3c(s2)C[C@@H]2[C@](C)(CO)[C@H](O)CC[C@@]2(C)[C@@H]3CC(=O)NC2CC2)cc1 1.17%, O=C(COc1ccccc1Cl)N1CCCC(O)(CN2CCCC2)C1 (configuration not stated) -0.507%, COCC(=O)NC[C@@H]1C=C(C)[C@H](CC(=O)Nc2ccccn2)C[C@H]1C(C)C 2.59% [at 57.5 µM], Cc1cnccc1N1CCCN(C(=O)c2cccc(C3CCCNC3)c2)CC1 (configuration not stated) -1.96%, COC(=O)[C@@H]1Cc2ncn(C)c2CN1C(=O)c1ccc(-c2ccccc2)cc1 15% [at 57.5 µM], NC(=O)[C@H](Cc1cccs1)NC(=O)C1=C[C@@H](NC(=O)c2ccc(F)c(Cl)c2)[C@@H](O)[C@H](O)C1 0.292%, COc1ccc(CN2CCNc3cc(Nc4cccnc4)ncc3C2)cc1O 3.47% [at 57.5 µM], CN1C[C@H](NCc2cccc(Cl)c2)CCC[C@@H](C(=O)NC2CC2)CC1=O 0.224% [at 57.5 µM], COc1ccc(CCC(=O)N2CCC(N3CC4CC(C3)[C@H]3CCCC(=O)N3C4)CC2)cc1 (some centres not stated) -0.571%, COC[C@H]1CCCN1C(=O)C[C@@H]1O[C@H](CNS(C)(=O)=O)[C@@H](O)[C@H]1O 19.9% [at 57.5 µM], CN[C@@H](CO)C(=O)NCc1nc(-c2cccc(F)c2)c(-c2ccccn2)[nH]1 29%, COc1ccc(-c2nc3ccncc3[nH]2)cc1 21.9% [at 76.7 µM], CC(=O)N1CCC(N[C@H]2CC(C)(C)[C@@H]3C[C@@](C)(O)CC[C@]23CCC(=O)NCCN2CCOCC2)CC1 -0.0233%, CC(O)CNS(=O)(=O)c1cccc(C(=O)Nc2cccc3c2CCC3)c1 (configuration not stated) 2.1%, COCCN1C(=O)CCc2cc(NC(=O)c3ccc(C)c(C)c3)ccc21 10.8%, OC[C@H]1CCN(c2ccnc3c(C(F)(F)F)cccc23)C[C@H]1O 1.06%, CC1CCN([C@@H]2[C@H](O)[C@H](CO)O[C@@H]2CNC(=O)c2ccccc2)CC1 18.5% [at 57.5 µM], CC(=O)N1CCC(N2C[C@@H]3OCC(=O)N[C@@H]3C2)CC1 1.4% [at 76.7 µM], NC(=O)c1cccc(-c2n[nH]c3c2CC(=O)N(CC2CCOCC2)C3)c1 5.77% [at 57.5 µM], O=c1c2nc(-c3cccc(O)c3)ccc2ncn1Cc1ccccn1 13.6% [at 57.5 µM], Cc1cc(C(=O)N[C@H]2[C@H](O)[C@H](O)C[C@@H]2c2cccnc2)no1 0.945% [at 57.5 µM], COc1ccc(F)c(CN2CCCC(O)(CN(C)Cc3cc(C)on3)C2=O)c1 (configuration not stated) 11.8%, O=C(Nc1cccnc1)c1ccnc(-c2nnc3ccc(Nc4ccccc4)nn23)c1 28.9% [at 57.5 µM], CCc1nc2c(c(-c3ccc(Cl)cc3)n1)CCN(Cc1ccc(F)cc1)CC2 -1.49%, COCc1cn(C[C@H]2C[C@@H](NCc3nccs3)[C@H](O)[C@@H]2O)nn1 47.1%, NC(=O)[C@H](Cc1cccs1)NC(=O)C1=C[C@@H](NC(=O)NC2CCCCC2)[C@@H](O)[C@H](O)C1 -0.293%, CC(C)C1CN(C(=O)c2ccccc2-c2ncc[nH]2)CCC(=O)N1CC1CC1 (configuration not stated) -1.59%, COC(=O)[C@H]1CN(C(C)=O)CCN1C(C)=O -0.0382% [at 76.7 µM], O=C(Cc1csc(-c2ccccc2)n1)N[C@H](c1ccccn1)C1CC(O)C1 (some centres not stated) 7.84%, Cc1cn(CC(=O)NC2CCOC3(CCOCC3)C2)c(=O)[nH]c1=O (configuration not stated) -0.851%, O=C1CN(C(=O)[C@H]2CN(Cc3ccccc3)C[C@H]2C(=O)O)CCN1 50.1%, Cc1noc(C2CC3(CCN(C(=O)C4CCC4)CC3)CN2C)n1 (configuration not stated) 1.47%, Cc1ncsc1CCC(=O)N[C@@H]1CCOC[C@H]1OCC(=O)O 24.4%, Cc1cc2c(cc1C(=O)N[C@H](c1ccccn1)C1CC(O)C1)OCCO2 (some centres not stated) 2.04%, Cc1ccn2c(C(=O)N3CCCC(c4[nH]ncc4-c4ccccc4)C3)nnc2n1 (configuration not stated) 3.57%, c1cncc(Nc2cc3c(cn2)CN(Cc2ccsc2)CCN3)c1 6.63% [at 57.5 µM], CC[C@@]1(O)CCN(C(=O)c2cccc(CCC(C)(C)O)c2)C[C@H]1O 1.82%, O=C(c1ccoc1)N1CCCC(CCc2ccc(F)c(F)c2)C1 (configuration not stated) -0.603%, Cc1cc(C)c(CNC(=O)c2nc(-c3cccc(O)c3)cc3[nH]ccc23)c(=O)[nH]1 15.9% [at 57.5 µM], COc1ccc(C(=O)NC[C@H]2O[C@@H](CC(=O)N3CCN(c4ccccc4OC)CC3)[C@H](O)[C@@H]2O)cc1 0.607%, COc1ccc(CN2C(=O)[C@@H]3C[C@@H](O)CN3C3(CN(C4CCC4)C3)C2=O)cc1 1.51% [at 57.5 µM], O=C(Cc1ccccc1Cl)N1CCC(Cc2nc(-c3ccc(F)cc3)no2)CC1 -1.26%, Cc1[nH]c2c(c1C(=O)N1CCCC(CCc3ccc(F)cc3)C1)C(=O)CCC2 (configuration not stated) 2.19%, O=C(c1ccccc1Cl)N1CCC2(CC1)Cc1ccccc1NC2=O 0.724%, Cc1ccc(C(=O)NC2CCN(c3cn[nH]c(=O)c3)CC2)cc1C 5.44%, O=C(NC1CCCCC1)O[C@@H]1CO[C@H]2[C@@H]1OC[C@@H]2NS(=O)(=O)c1ccc(Cl)cc1 -0.326%, O=C(Nc1ccc(C2(C(=O)NCc3ccco3)CCCCC2)cc1)C1CC1 0.56%, CN1Cc2ccc(NCc3ccccc3)nc2C(C)(C(=O)NCCc2cnc[nH]2)C1 (configuration not stated) 7.8% [at 57.5 µM], CN1c2cccnc2CN(Cc2cccc(Cl)c2)CC[C@H]1CO 0.122% [at 57.5 µM], COc1ccc2nc(C[C@@H]3C[C@@H](C(C)C)[C@H](CNC(=O)Nc4ccc(F)cc4)C=C3C)[nH]c2c1 0.701%, COc1ccc(C(=O)N2C[C@@H]3OCC(=O)N(Cc4nccn4C)[C@@H]3C2)cc1 0.225% [at 57.5 µM], COc1ccccc1CN1CC(c2noc(-c3ccc(C)cc3C)n2)CC1=O (configuration not stated) -1.43%, COc1ccccc1-c1ccc2ncc(Nc3cccc(N[S+](C)(=O)[O-])c3)n2n1 17.9% [at 57.5 µM], Cc1nccn1-c1ccccc1CNC1CCC2(CCNCC2)CC1 37.8%, COC(=O)[C@H](NC(=O)[C@@H]1C[C@@H](NS(=O)(=O)c2cccc(C(F)(F)F)c2)CCN1C(=O)CCC(=O)O)C(C)C 0.233%, C=CCNC(=O)[C@@H]1Cc2cn(Cc3ccncc3)c3cccc(c23)[C@H](CC(C)C)N1 5.07% [at 57.5 µM], COc1cccc(CN2C[C@@H]3C(C(=O)O)[C@@H]3C2)c1OCCn1ccnc1 (some centres not stated) 37.8%, COC(=O)CO[C@@H]1CO[C@H]2[C@@H]1OC[C@@H]2NC(=O)Nc1cccc(C(F)(F)F)c1 -0.0488% [at 57.5 µM], c1cc(-c2n[nH]c(CNC3CCC4(CCNCC4)CC3)n2)ccn1 33.1%, COCC(=O)N1CCc2nc(N(C)CCc3ccncc3)[nH]c(=O)c2CC1 1.22%, O=C1CC(C(=O)O)C2(CCN(c3cc(C(=O)O)c4ccccc4n3)CC2)N1 (configuration not stated) 8.2%, O=C1Nc2ccc(/C=C/c3ccccc3)cc2C(=O)N2CC[C@H](NS(=O)(=O)c3cccs3)[C@@H]12 3.88%, COC(=O)c1ccc2nc(C[C@@H]3C[C@@H](C(C)C)[C@H](CNCc4ccccc4F)C=C3C)[nH]c2c1 -1.26%, CCCCc1cc(C[C@@H]2C[C@H](NC(=O)NCC)C2(C)C)no1 -2.11% [at 57.5 µM], COCC(=O)N1CC[C@@H](CC(=O)O)[C@@H](CC2=NCCc3cc(OC)ccc32)C1 14.6% [at 57.5 µM], O=C(Nc1cccnc1)N1CCOC[C@H](Oc2ccccc2)C1 2.3% [at 57.5 µM], c1c(CC2CCCCC2)nnn1[C@H]1CO[C@H]2[C@@H]1OC[C@@H]2NCC1CCCCC1 -1.06% [at 57.5 µM], O=C(Nc1ccc(F)cc1)N1C[C@@H]2OCC(=O)N(Cc3ccc(OC(F)(F)F)cc3)[C@@H]2C1 -0.897%, O=C(Nc1ccc(Oc2ccccc2)cc1)N[C@H]1CO[C@H]2[C@@H]1OC[C@H]2OC(=O)Nc1cccc(C(F)(F)F)c1 1.79%, Cc1cc(C(=O)N[C@@H]2C[C@H](Cn3cc(C4CC4)nn3)[C@@H](O)[C@H]2O)no1 30.9% [at 57.5 µM]
